CYP2C19 act – human CYP2C19 activators, primary screen, biochemical, luminescence; Cytochrome P450 2C19 (Homo sapiens), P33261; 96,000 tested, under 10 active; activation factor at 5 µM; AID 1025, 2008; recombinant CYP2C19, luciferin-H EGE luminescence; hits give high values; 0 = fully inhibited enzyme, 1 = untreated enzyme;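 active means activation factor of at least 2 at 5 µM in the primary screen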;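 further: 0 = wells with 2.5 mM tranylcypromine and 1 = vehicle-only wells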
sEH activator – soluble epoxide hydrolase activators, primary screen, biochemical, human sEH. Bifunctional epoxide hydrolase 2 (Homo sapiens), P34913. purified human sEH enzymatic activity, activator screen. activation, % at 2 µM. 91,000 tested, 0.04% active. AID 717, 2007; in the data active means activation above about 37%
Target sequence (P34913 whole entry, looked up): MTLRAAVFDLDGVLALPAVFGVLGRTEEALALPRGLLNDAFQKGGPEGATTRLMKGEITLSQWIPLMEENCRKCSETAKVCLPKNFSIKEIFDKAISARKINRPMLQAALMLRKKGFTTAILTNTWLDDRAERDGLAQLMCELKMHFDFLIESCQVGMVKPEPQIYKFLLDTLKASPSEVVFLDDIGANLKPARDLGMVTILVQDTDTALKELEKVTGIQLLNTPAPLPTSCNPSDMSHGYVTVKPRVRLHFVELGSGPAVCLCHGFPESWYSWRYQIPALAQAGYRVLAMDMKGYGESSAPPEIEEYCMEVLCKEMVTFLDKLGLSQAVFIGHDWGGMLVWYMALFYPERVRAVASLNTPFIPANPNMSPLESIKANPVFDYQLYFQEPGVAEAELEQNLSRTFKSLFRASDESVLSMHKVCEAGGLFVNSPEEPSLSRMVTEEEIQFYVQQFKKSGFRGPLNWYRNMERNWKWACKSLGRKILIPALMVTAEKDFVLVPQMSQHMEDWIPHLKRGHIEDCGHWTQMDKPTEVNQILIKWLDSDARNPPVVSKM
CYP2C19 inhib – blockers of cytochrome P450 2C19 activity – biochemical, luminescence, ADME assay, primary screen; P33261; inhibition, % at 5 µM; AID 778, 2007; 96,000 tested, 21% active; CYP2C19 Supersomes, luciferin-H EGE luminescence, 30 min;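 active means CYP2C19 inhibition above a set limit at 5 µM in the primary screen, cut at about 50% in these data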;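 further: plate controls were negative control wells for no effect and 2.5 mM tranylcypromine positive control for full effect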
CYP2C9 inhib – blockers of cytochrome P450 2C9 activity – biochemical, luminescence, ADME assay, primary screen; P11712; CYP2C9 Supersomes, luciferin-H conversion; inhibition, % at 5 µM; 96,000 tested, 20% active; AID 777, 2007;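 active means blocking of liver enzyme CYP2C9 beyond about 50% at 5 µM, limit read from the data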
sEH inh – soluble epoxide hydrolase inhibitors, primary screen, biochemical, human sEH; Bifunctional epoxide hydrolase 2 (Homo sapiens), P34913; recombinant human sEH enzymatic activity assay; inhibition, % at 2 µM; 91,000 tested, 0.34% active; in the data active means inhibition above about 80%
CYP2C9 act – human CYP2C9 activators, primary screen, biochemical, luminescence; recombinant CYP2C9, luciferin-H conversion; hits give high values; factor 1 = untreated enzyme, 0 = blocked; Cytochrome P450 2C9 (Homo sapiens), P11712; 96,000 tested, 1.4% active; AID 1024, 2008; activation factor at 5 µM;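 active means activation factor of 2 or more for CYP2C9 at a 5 µM dose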;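 further: 0 = sulfaphenazole-blocked wells and 1 = vehicle-only wells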
* hit, by the source's call; nt = no result shown. A selection: hits, their analogues and other compounds. The true share with any hit is near 27%.

SMILES	CYP2C19 act	sEH activator	CYP2C19 inhib	CYP2C9 inhib	sEH inh	CYP2C9 act
CCOC(=O)C(O)(c1ccc(N(C)C(=O)COc2ccccc2)cc1)C(F)(F)F (stereo not given)	nt	2	nt	nt	-4	nt
CCCCCCCC(=O)NC(Oc1ccccc1[N+](=O)[O-])C(Cl)(Cl)Cl (stereo not given)	0.7	-4	26	28	0	0.7
Fc1ccc2c(c1)nnn2C1CCN(Cc2nnnn2CCc2ccccc2)CC1	0.2	12	78*	95*	-13	0.1
CC12CN3CCN(CC(C3)C1O)C2 (stereo not given)	0.9	-12	13	10	10	0.9
CCOC(=O)C(C)(CC)NC(=O)CSP(=S)(OCC)OCC (stereo not given)	0	7	98*	91*	-7	0.1
OC1(CN2CCOCC2)C2CC3CC(C2)CC1C3 (stereo not given)	1	nt	4	-30	nt	1.3
COc1ccc(Cn2c(N)c(C(=O)NCc3ccco3)c3nc4ccccc4nc32)cc1OC	0.6	4	42	79*	-2	0.2
FC(F)(F)c1ccc2c(c1)ncn2C1CCN(Cc2nnnn2C2CCCCC2)CC1	0.1	0	88*	69*	0	0.3
COc1ccccc1/C=C1/C(=N/O)C2CCN1CC2	0.1	nt	91*	-5	nt	1
OC1(c2ccccc2F)CC2CCC(C1)N2CCN1CCOCC1 (stereo not given)	1.1	-3	-8	-9	1	1.1
CCCCN1C(=O)NC(=O)C2(Cc3c(nc4c(C)cccn4c3=O)N3CCc4ccccc4C32)C1=O (stereo not given)	0.2	-6	77*	89*	5	0.1
O=C(c1cccs1)c1cn(Cc2ccccc2Cl)c2ccccc12	0.9	11	13	62*	-14	0.4
COc1ccc(N2CCN(CCCN)CC2)cc1	nt	26	nt	nt	-25	nt
c1ccc2c(c1)CNc1ccccc1O2	0.5	6	48	8	-6	0.9
Cc1cc(C)n(CCOC(=O)C2C(C=C(Cl)Cl)C2(C)C)n1 (stereo not given)	0.1	-3	92*	75*	6	0.3
COC(=O)C(O)(c1c(C)[nH]c2ccccc12)C(F)(F)F (stereo not given)	0.6	-3	39	-2	2	1
Clc1cccc(CN2CCCCC2c2cccnc2)c1 (stereo not given)	0.1	nt	95*	54*	nt	0.5
Cc1nc2cc(C(F)(F)F)ccc2n1C1CCN(Cc2nnnn2Cc2cccs2)CC1	0.8	nt	24	79*	nt	0.2
O=P(O)(O)C12CC3CC(CC(C3)C1)C2	0.6	-9	45	62*	11	0.4
COc1cc(C)c(CN2CCN(c3ccccc3)CC2)cc1C	0.4	6	56*	6	-6	0.9
COc1ccc(Nc2ncc(C(=O)N3CCC4(CC3)OCCO4)c3ccccc23)cc1	0.8	nt	23	14	nt	0.9
CC(=NCc1cccnc1)c1c(O)n(C2CCCCC2)c(=O)[nH]c1=O	0	-10	99*	51*	12	0.5
c1cc2n(c1)-c1c(ccc3c1OCO3)CNC2c1ccc2c(c1)OCO2 (stereo not given)	0	10	99*	77*	-9	0.2
CCCCn1c(O)c(C(C)=NC(Cc2c[nH]c3ccccc23)C(=O)OC)c(=O)[nH]c1=O (stereo not given)	0	7	95*	97*	-6	0
O=C(C1CC(=O)N(C2CCCCCCC2)C1)N1CCC2(CC1)OCCO2 (stereo not given)	0.8	-4	17	4	3	1
SMILES	CYP2C19 act	sEH activator	CYP2C19 inhib	CYP2C9 inhib	sEH inh	CYP2C9 act
Cc1ccc2c(c1)CNc1ccccc1O2	0.3	-12	71*	25	12	0.8
COC(=O)c1ccccc1OP1(=O)COc2ccccc2OC1	0.7	nt	31	30	nt	0.7
CCCCOC(=O)C1=C(N)OC2=C(C(=O)CC(C)(C)C2)[C@]12C(=O)N(C)c1ccccc12	0.9	nt	12	2	nt	1
CN(C)CCCN=Cc1c(O)n(CCc2ccc(F)cc2)c(=O)[nH]c1=O	1	17	0	22	-16	0.8
O=C(Cn1cc(C(=O)c2ccccc2)c2ccccc21)NCc1ccco1	0.2	-9	82*	82*	5	0.2
CCCCCCn1c(O)c(C=NC2CCCCC2N)c(=O)[nH]c1=O (stereo not given)	0.9	-9	7	52*	8	0.5
CN(C)c1ccc(C(=O)c2ccc(N(C)C)cc2)cc1	0.3	4	66*	-116	-2	2.2*
CC(O)(CS(=O)(=O)c1cccc(C(F)(F)F)c1)C(=O)Nc1ccc(C(F)(F)F)cc1 (stereo not given)	0.2	7	83*	47	-5	0.5
COc1ccc(CN2CC3CC(C2)c2cccc(=O)n2C3)cc1OC (stereo not given)	1	nt	-4	0	nt	1
C=CCn1c(O)c(C(CC)=NCCCO)c(=O)[nH]c1=O	1.1	nt	-10	-4	nt	1
Fc1ccc(CCNCc2ccccc2Cl)cc1	0	-7	96*	10	8	0.9
O=C(Cn1nc(Cc2cccnc2)c2ccccc2c1=O)N1CCC2(CC1)OCCO2	0.8	nt	22	80*	nt	0.2
O=P(OCC(F)(F)C(F)F)(N1CCCCC1)N1CCCCC1	1.1	6	-8	-10	-9	1.1
COc1ccc(CCNCc2ccncc2)cc1	0.1	-1	90*	72*	-1	0.3
COc1cc(/C=C2\C(=O)NC(=O)N(c3ccccc3)C2=O)cc(OC)c1O	1.1	1	-8	-32	0	1.3
OC1(c2ccc(F)cc2)CC2CCC(C1)N2Cc1nnnn1C1CCCC1 (stereo not given)	0.1	-8	88*	81*	6	0.2
Cc1ccc(OCC(=O)N2CCN(C)CC2)c(Br)c1	0.9	-5	10	-13	8	1.1
CCCCn1c(O)c(C(C)=Nc2ccc(OCC)cc2)c(=O)[nH]c1=O	0.8	-2	25	43	4	0.6
O=C1C2CCCN2C(c2cccnc2)N1c1cccc(Cl)c1 (stereo not given)	0.8	-3	16	15	1	0.9
OCC12CO[C@@H]3c4ccccc4[C@H](OC1)N32 (stereo not given in full)	1	1	2	1	0	1
COc1ccc(N2C(=O)CC(=O)NC2=O)cc1	0.9	-2	6	11	5	0.9
CNC(C(=O)c1ccccc1)C(OC(C)C)c1ccc(Cl)cc1 (stereo not given)	0.4	-2	63*	37	2	0.6

Bioassay records: PubChem, several laboratories
